# Source: PubChem (Milwaukee Institute for Drug Discovery)
# HCV NS3h FP – blocks HCV NS3 helicase binding to DNA | inhibition, % at 100 µM | 16,000 tested, 1.6% active | NS3h Cy5-dT15 DNA binding, fluorescence polarization;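 active = inhibition above the average over every tested compound plus 3 SD, cut at about 40% in these data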
# Cy5 interf NS3h – enhances or quenches Cy5 fluorescence in NS3h assay; Cy5-dT15 DNA with NS3h, fluorescence interference; actives lie on both sides; signal over control mean, under 1 quenches; fluorescence interference ratio at 100 µM; 16,000 tested, 6% active;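 active = compound fluorescence over control fluorescence at most 0.8, a quencher, or at least a set upper limit, an enhancer; inactive = ratio between 0.8 and the set upper limit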
# Starred values were filed as active, the others as inactive. Only some compounds are listed: those with a hit (about 7.6% of all), similar ones and a draw of the others.
SMILES,HCV NS3h FP,Cy5 interf NS3h
Cc1cc(Nc2ccc(C)c(Cl)c2)n2ncnc2n1,15.0,0.741*
COc1ccc(N2C(=O)C3C4C=CC(C5CC45)C3C2=O)c([N+](=O)[O-])c1 (stereo not drawn),6.3,0.984
CCN(CC)C(=O)CN(c1cc(Cl)ccc1OC)S(=O)(=O)c1ccc(C)c([N+](=O)[O-])c1,11.8,1.08
O=C(Nc1cccc(-c2cn3ccccc3n2)c1)c1cccnc1,-54.5,1.08
CCOC(=O)Nc1n[nH]c(NC(=O)OCC)c1[N+](=O)[O-],11.5,0.661*
O=C(O)CCN1C(=O)/C(=C/c2cccc(OCc3ccccc3)c2)SC1=S,17.9,1.1
FC(F)(F)c1nc2ccccc2n1CC#CCn1c(C(F)(F)F)nc2ccccc21,14.7,1.12
COc1ccc(NC(=O)/C(=C/c2ccccc2Cl)NC(=O)c2ccc(C)cc2)cc1,-1.3,1.17
CC(C)Oc1ccc(C(=O)Nc2cccc3c2C(=O)c2ccccc2C3=O)cc1,4.5,1.14
COc1cc(C=O)ccc1OC(=O)c1cc(OC)c(OC)c(OC)c1,0.3,0.67*
O=C(/C=C/c1ccc(F)cc1)N1CCN(CCN2C(=O)c3cccc4cccc(c34)C2=O)CC1,14.6,0.898
COc1cc(/C=C2\NC(=S)NC2=O)c([N+](=O)[O-])cc1OC,-19.9,0.506*
Cc1ccc(-n2c(=O)c3cc4c(=O)n(-c5ccc(C)c(C)c5)c(=O)c4c(C(=O)c4ccccc4)c3c2=O)cc1C,10.0,1.1
CS(=O)(=O)N1CCN(Cc2cccc3ccccc23)CC1,10.5,0.695*
O=C(c1cc2nc(-c3cccs3)cc(C(F)(F)F)n2n1)N1CCc2ccccc2C1,13.1,0.959
Cn1ccnc1SCC(=O)Nc1cccc(C(F)(F)F)c1,9.6,0.764*
COc1ccc(Cl)cc1C(=O)N(Cc1ccccc1)C(C)C,10.0,0.973
Cc1ccc2oc(Nc3nc(C)cc(=O)[nH]3)nc2c1,7.9,1.03
CCOC(=O)c1c(NC(=O)c2sc3cc(C)ccc3c2Cl)sc(C(N)=O)c1C,6.8,0.793*
CS(=O)(=O)c1ccc2nc(NC(=O)c3ccccc3)sc2c1,12.6,1.13
COCCNC(=O)CN(c1ccc(C)cc1)S(=O)(=O)c1ccc(OC)c(OC)c1,3.4,1.06
O=C(Nc1ccccc1Cl)C1CN(S(=O)(=O)c2ccccc2)CCN1S(=O)(=O)c1ccccc1 (stereo not drawn),11.0,1.36*
CN1CCN(C(=O)c2ccccc2NC(=O)CN2C(=O)c3ccccc3C2=O)CC1,9.6,0.768*
COc1ccc(C(=O)/C=C/Nc2ccccc2NS(=O)(=O)c2ccc([N+](=O)[O-])cc2)cc1OC,4.7,0.974
CCC(CO)Nc1cc(Cl)ccc1[N+](=O)[O-] (stereo not drawn),14.1,0.69*
SMILES,HCV NS3h FP,Cy5 interf NS3h
Cc1ccc(OCCNc2cc(N3CCN(C)CC3)ccc2[N+](=O)[O-])cc1C,21.3,0.606*
COc1ccc(C2CC(C(F)(F)F)n3ncc(C(=O)N(C)Cc4ccccc4)c3N2)cc1OC (stereo not drawn),27.6,0.598*
Cc1ccc(N2C(=O)C3C4C=CC(C5CC45)C3C2=O)cc1Cl (stereo not drawn),4.3,0.922
O=C(CSc1nc2ccccc2o1)OCC(=O)c1ccc(F)cc1,6.7,0.933
Cc1ccc(OCCOCCOc2ccc(Cl)cc2/C=C2/SC(=S)NC2=O)cc1,23.4,0.966
COc1cc(/C=C2\SC(=S)NC2=O)ccc1Oc1ccc([N+](=O)[O-])cn1,-2.8,0.893
Cc1ccc(NC(=S)c2ccccn2)cc1,4.8,0.923
CCc1ccccc1N(CC(=O)Nc1ccc2ccccc2c1)S(C)(=O)=O,6.7,0.904
O=C1C2C3C=CC(CC3)C2C(=O)N1/N=C\c1cc([N+](=O)[O-])cc(Br)c1O (stereo not drawn),9.6,0.682*
Cc1ccc(C(=O)NCCN2Cc3ccccc3C2=O)cc1,-3.0,1.07
COc1cc(C=C2C(=O)NC(=S)NC2=O)cc(Br)c1O,30.6,1
Cc1cc(C)cc(Nc2cc(=O)n(C)c(=O)n2C)c1,2.4,0.942
O=C(c1nn2c(c1Cl)NC(c1ccccc1)CC2C(F)(F)F)N1CCN(c2ccc(F)cc2)CC1 (stereo not drawn),28.4,0.99
COc1cccc(C=C2C(=O)NC(=S)NC2=O)c1OCC#N,-9.4,0.999
CC(O)c1ccc(NC(=O)c2cnn3c2NC(c2ccc(F)cc2)CC3C(F)(F)F)cc1 (stereo not drawn),23.5,0.482*
Cc1cccc(C(=O)O/N=C(/N)c2cccnc2)c1,18.2,1.05
CC(=O)OCC12COC(C)C(C1)C(C)=CC2C (stereo not drawn),0.7,0.985
COC(=O)c1nnn(-c2cc3nccnc3cc2F)c1C(=O)OC,5.9,0.717*
Cc1ccc(S(=O)(=O)N/N=C\c2ccc(-c3ccc([N+](=O)[O-])cc3C)o2)cc1,-4.5,0.975
NC(=S)N/N=C(/c1ccccc1)C12CC3CC(CC(C3)C1)C2,3.2,1.05
CCOc1ccccc1NC(=O)c1c(NC(=O)Cc2ccccc2)sc2c1CCCCC2,6.1,1.05
COc1ccc2c(c1[N+](=O)[O-])CCC/C2=N\OC(=O)c1cccc2ccccc12,0.3,1.01
N/C(=N/OC(=O)c1ccc(Br)cc1)c1ccc([N+](=O)[O-])cc1,2.4,0.957
COc1ccc(OC)c(Cn2c(O)c(C=C3C=CC=N3)c(=O)[nH]c2=O)c1,16.9,0.878
CCOC(=O)C1CCCN(C2CC(=O)N(c3ccc(C)cc3)C2=O)C1 (stereo not drawn),7.2,1.25*
SMILES,HCV NS3h FP,Cy5 interf NS3h
COc1ccc(C2CC(C(F)(F)F)n3nc(C(=O)NCc4cccs4)cc3N2)cc1OC (stereo not drawn),-3.4,0.91
O=C1N=c2ccccc2=C1c1sc(=S)n(-c2ccc(F)cc2)c1O,-5.2,0.991
O=C(Nc1ccc(F)c([N+](=O)[O-])c1)C(c1ccccc1)c1ccccc1,8.5,1.02
O=C(Nc1cccc(I)c1)c1ccccc1C(F)(F)F,17.9,0.986
COc1ccc(CN2CCN(Cc3ccc(SC)cc3)CC2)c(OC)c1,-1.9,1.04
O=C(NC(c1ccccc1)c1ccccc1)C(=O)c1c[nH]c2ccccc12,15.2,0.655*
O=C(NC(CS)C(=O)O)c1cncc(O)c1 (stereo not drawn),0.3,0.643*
COc1cc(/C=C2/SC(=S)N(CC(=O)Nc3cccc(C(=O)O)c3)C2=O)cc(OC)c1OC,15.3,1
C=CCN1C(=O)/C(=C\c2ccc(OCc3cccc4ccccc34)cc2)SC1=S,4.4,1.14
O=C(COc1cccc2ccccc12)Nc1ccncc1,7.8,0.802*
O=C(CSc1nc2ccccc2s1)Nc1nc2ccccc2s1,7.8,0.972
COc1cc(/C=N\N=C2/NC(=O)C(CC(=O)Nc3cccc(Cl)c3Cl)S2)ccc1O (stereo not drawn),-7.3,1.1
NC(=O)c1cc2nc(-c3cccs3)cc(C(F)(F)F)n2n1,10.6,0.657*
COc1ccccc1CNC(=O)C(=O)Nc1ccccc1C,3.4,1.05
Clc1ccccc1Cc1noc(-c2ccc(Br)cc2)n1,-1.8,1.11
CCC(C(C)=O)C(=O)Nc1ccccc1 (stereo not drawn),-1.6,0.965
COc1ccc(NC(=O)c2ccc(Cl)cc2)cc1Cl,-1.8,1.01
O=C(CN(c1cccc([N+](=O)[O-])c1)S(=O)(=O)c1ccccc1)N1CCN(c2ccccc2)CC1,13.8,1.04
